Results from PubChem BioAssay (NCI).
Several values for one entry are separate records, joined by “and”; a condition that tells them apart may be missing. Equal entries are not always repeated. This is part of a sample that, as a whole, favours compounds with a hit. Of some 83,000 tested, about 20% had one in any assay.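 Cells were grown in 96-well plates and exposed to the test compound at a single concentration for 48 hours; results are reported as percent growth, with values below 10 considered active.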 Values without a mark were called inactive. Activity calls are given as the source filed them.

What follows are compounds tested on HL-60(TB) leukemia (assay: NCI-60 one-dose screen, 48 h (100 = growth as untreated, 0 = no growth, -100 = all killed)). Settings: 10 µM unless noted.

Structure (SMILES)	growth
CC(=O)OCC1OC(OC(C)=O)C(OC(C)=O)C(OC(C)=O)C1OC(C)=O (stereo not given)	120% and 101%
CN(C)CCNc1nc2ccccc2c2c(=O)c3ccccc3sc12	9.19% (active)
CCN(CC)CCNC(=O)n1cc(-c2ccncc2)c(-c2cc(Cl)cc(OC)c2)n1	78%
CC(=O)/C(=C/c1ccc(-c2ccccc2)cc1)C(=O)c1ccccc1	56.3%
O=S(=O)(NCCCNc1nccc(-c2c(-c3ccc(F)c(O)c3)nc3occn23)n1)c1ccccc1	84.3%
COc1ccc(CCN(C)CCCC(C#N)(c2ccc(OC)c(OC)c2)C(C)C)cc1OC (stereo not given)	92.4% and 72.5% and 104%
Cc1cc(OCc2ccc(C(F)(F)F)cc2)c2c(c1)C(=O)C=C(NCCN1CCCC1)C2=O	96.6%
COc1cc(-c2nn(C)nc2-c2cc3ccccc3s2)cc(OC)c1OC	-3.84% (active)
O=[P@@]1(c2ccccc2)O[C@H](COCc2ccccc2)[C@@H](OCc2ccccc2)[C@H](OCc2ccccc2)[C@H]1NCc1ccccc1	-25.1% (active)
Cc1cc(OC(=O)c2ccc([N+](=O)[O-])cc2)nc2[nH]c(=O)sc12	99.5%
CCOc1ccc2c(S(=O)(=O)O)cccc2c1[N+](=O)[O-]	113% and 95.7%
O=C1c2cccnc2-c2nccc3c2c1nc1cc(Br)ccc13	-68.1% (active) and -56.3% (active)
COc1cc(-c2nn(-c3ccc(NC(=O)c4ccc(Cl)c(C(F)(F)F)c4)cc3)cc2-c2ccncc2)ccc1Cl	12%
COc1cc(NC2CCC(=O)N2c2ccc(Cl)cc2Cl)cc(OC)c1OC (stereo not given)	-3.13% (active)
Cc1c(N)ccc(-c2ccc(N)c(C)c2S(=O)(=O)O)c1S(=O)(=O)O	94.7%
CNc1ccc2nc3ccc(=[N+](C)C)cc-3sc2c1	-22.9% (active) and 5.72% (active)
Brc1ccc2c(c1)CN(C1CCCCC1)CO2	106%
Nc1[nH][nH]c(=O)c1N=Nc1ccccc1	98.6% and 102%
CC1(C)C2CC1C1(/C=N\Nc3ccccc3)C(C2)C(C#N)(C#N)C1(C#N)C#N (stereo not given)	89.9%
C=C1C(=O)O[C@H]2[C@H]1CC/C(COC(=O)/C=C/C(=O)NCc1ccc(Cn3c(=O)sn(-c4ccccc4)c3=O)cc1)=C\CC[C@@]1(C)O[C@@H]21	-54.7% (active)

Structure (SMILES)	growth
COc1ccccc1C(C[N+](=O)[O-])c1c(-c2ccccc2)[nH]c2cc(C)ccc12 (stereo not given)	58.9%
Cc1ccc(-c2noc(CC(=O)c3ccc([N+](=O)[O-])cc3)n2)cc1	65.2%
Cc1cccc2nnc(-c3ccccc3)n12	99%
N/C(=N\c1nc2ccccc2s1)NC(=O)Nc1ccccc1Cl	-27.3% (active)
CCOc1cc2ncc(C#N)c(Nc3ccc(F)c(Cl)c3)c2cc1NC(=O)CC1CCSS1 (stereo not given)	-33.9% (active)
[B-][N+](CC)(CC)c1ccccc1	45.6%
FC(F)(F)c1ccc2c(c1)N(CCCN1CCN(C3CC3)CC1)c1ccccc1S2	25.6%
Cc1sc2c(c1C)c(=O)nc1c(-c3nc4ccccc4s3)n[nH]n12	98.3%
O=C(Cn1c2c(c3ccccc31)CCCC2)Nc1ccc(-c2nc3ccccc3s2)cc1	99.1%
O=C1/C(=C\c2cn(C(=O)c3ccc(Cl)cc3)c3ccccc23)c2ccccc2N1c1c(Cl)cccc1Cl	103%
COc1ncc(F)c(OC)n1	95.3%
COc1cc2nc(Cl)nc(Nc3cccc(C(=O)/C=C/c4ccc(Br)cc4)c3)c2cc1OC	77.8%
COc1ccc(-c2nsc3c2NC(=O)CC3c2ccc(Cl)cc2)cc1 (stereo not given)	80.1%
N#CC1c2ccccc2C=CN1C(=O)c1ccccc1 (stereo not given)	93.2% and 71.1%
COc1ccc2c(c1)C(=O)/C(=C/c1ccc([N+](=O)[O-])o1)O2	-42.3% (active)
CC1(C)CC[C@]2(C(N)=O)CC[C@]3(C)C(=CC[C@@H]4[C@@]5(C)C/C(=C/c6ccncc6)C(=O)C(C)(C)[C@@H]5CC[C@]43C)[C@@H]2C1	-19.2% [100 µM] (active)
O=C1CC(=O)N(C(=O)c2nn(-c3ccc(Cl)cc3)cc2O)N1	4.53% (active)
CN(CC(=O)Nc1nc2ccccc2[nH]1)S(=O)(=O)c1ccc(Cl)cc1	90%
O=Cc1c(O)c2ccccc2[nH]c1=O	126%
CCn1cnc(C[C@H](NC(=O)[C@H](CCCCNC(=O)Nc2cc(C(F)(F)F)cc(C(F)(F)F)c2)NC(=O)Nc2cc(C(F)(F)F)cc(C(F)(F)F)c2)C(=O)OC)c1	-48.7% [100 µM] (active)
